Reference: PMC11062922 (Nature Chemical Biology, 2023)
Read-outs that look alike come from different tables or passages of the source.

What was measured:
Set-up in all cases: species or system human, MV4-11 + K-562 + COLO205 + SK-N-BE2 + OVCAR-8
[1] = test system: ACVR1B; conditions: read-out: apparent Kd; compound concentrations:100 nM and 1000 nM (sheet 'Samples'); n = 1
[2] = test system: SLK; conditions: read-out: apparent Kd; compound concentrations:100 nM and 1000 nM (sheet 'Samples'); n = 1
[3] = test system: STK10; conditions: read-out: apparent Kd; compound concentrations:100 nM and 1000 nM (sheet 'Samples'); n = 1
[4] = test system: PRKD2; conditions: read-out: apparent Kd; compound concentrations:100 nM and 1000 nM (sheet 'Samples'); n = 1
[5] = test system: PRKD3; conditions: read-out: apparent Kd; compound concentrations:100 nM and 1000 nM (sheet 'Samples'); n = 1
[6] = test system: NQO2; conditions: read-out: apparent Kd; compound concentrations:100 nM and 1000 nM (sheet 'Samples'); n = 1
[7] = test system: RIPK2; conditions: read-out: apparent Kd, n = 1
[8] = test system: TESK2; conditions: read-out: apparent Kd; compound concentrations:100 nM and 1000 nM (sheet 'Samples'); n = 1
[9] = test system: TGFBR1; conditions: read-out: apparent Kd; compound concentrations:100 nM and 1000 nM (sheet 'Samples'); n = 1
[10] = test system: TGFBR2; conditions: read-out: apparent Kd, n = 1
[11] = test system: T1, DJA1; conditions: read-out: apparent Kd; compound concentrations:100 nM and 1000 nM (sheet 'Samples'); n = 1
T1 construct: gene DNAJA1

[12] = test system: FYN; conditions: read-out: apparent Kd; compound concentrations:100 nM and 1000 nM (sheet 'Samples'); n = 1
[13] = test system: PIK3CA; conditions: read-out: apparent Kd; compound concentrations:100 nM and 1000 nM (sheet 'Samples'); n = 1
[14] = test system: PIK3CD; conditions: read-out: apparent Kd; compound concentrations:100 nM and 1000 nM (sheet 'Samples'); n = 1
[15] = test system: STK16; conditions: read-out: apparent Kd; compound concentrations:100 nM and 1000 nM (sheet 'Samples'); n = 1
[16] = test system: ACVR1; conditions: read-out: apparent Kd; compound concentrations: 100 nM and 1000 nM (sheet 'Samples'), CATDS: 9.7395071504851799E-2; n = 1
[17] = test system: ATM; conditions: read-out: apparent Kd; compound concentrations: 100 nM and 1000 nM (sheet 'Samples'), CATDS: 0.20840274799776901; n = 1
[18] = test system: CDC42BPG; conditions: read-out: apparent Kd; compound concentrations: 100 nM and 1000 nM (sheet 'Samples'), CATDS: 7.2395541627420706E-2; n = 1
[19] = test system: CLK1; conditions: read-out: apparent Kd; compound concentrations: 100 nM and 1000 nM (sheet 'Samples'), CATDS: 0.111342996670081; n = 1
[20] = test system: CLK2; conditions: read-out: apparent Kd; compound concentrations: 100 nM and 1000 nM (sheet 'Samples'), CATDS: 0.14537230764377601; n = 1
[21] = test system: CLK4; conditions: read-out: apparent Kd; compound concentrations: 100 nM and 1000 nM (sheet 'Samples'), CATDS: 9.3990878908875697E-2; n = 1
[22] = test system: DDX3X;DDX3Y; conditions: read-out: apparent Kd; compound concentrations: 100 nM and 1000 nM (sheet 'Samples'), CATDS: 7.1763596621612302E-2; n = 1
[23] = test system: FLT3; conditions: read-out: apparent Kd; compound concentrations: 100 nM and 1000 nM (sheet 'Samples'), CATDS: 0.113809183908987; n = 1
[24] = test system: RIPK3; conditions: read-out: apparent Kd, compound concentrations: 100 nM and 1000 nM (sheet 'Samples'), n = 1
[25] = test system: ACVR2B; conditions: read-out: apparent Kd, compound concentrations: 100 nM and 1000 nM (sheet 'Samples'), n = 1
[26] = test system: PI4KB; conditions: read-out: apparent Kd; compound concentrations: 100 nM and 1000 nM (sheet 'Samples'), CATDS: 0.57979233132980301; n = 1
[27] = test system: BCR; conditions: read-out: apparent Kd; compound concentrations: 100 nM and 1000 nM (sheet 'Samples'), CATDS: 0.117591173693898; n = 1
[28] = test system: EPHA1; conditions: read-out: apparent Kd; compound concentrations: 100 nM and 1000 nM (sheet 'Samples'), CATDS: 0.1160485900451; n = 1
[29] = test system: GAK; conditions: read-out: apparent Kd; compound concentrations: 100 nM and 1000 nM (sheet 'Samples'), CATDS: 9.8647992016736893E-2; n = 1
[30] = test system: JAK2; conditions: read-out: apparent Kd; compound concentrations: 100 nM and 1000 nM (sheet 'Samples'), CATDS: 0.147380455866959; n = 1
[31] = test system: RET; conditions: read-out: apparent Kd; compound concentrations: 100 nM and 1000 nM (sheet 'Samples'), CATDS: 0.12743524996908201; n = 1
[32] = test system: SIK2; conditions: read-out: apparent Kd; compound concentrations: 100 nM and 1000 nM (sheet 'Samples'), CATDS: 9.6722651513250199E-2; n = 1
[33] = compound concentrations:100 nM and 1000 nM (sheet 'Samples')

COc1ccc2cc(-c3c(-c4ccncc4)nc(-c4ccc(S(C)=O)cc4C)n3C)ccc2c1 (stereo not drawn) [SB-630812]
potency estimated from few doses [1]: 0.288 µM
potency estimated from few doses [2]: 2.25 µM
potency estimated from few doses [3]: 1.99 µM

Cc1cccc(-c2cc(Nc3ccncc3)c3ccccc3n2)n1 [GSK223675A]
potency estimated from few doses [1]: 0.0217 µM
potency estimated from few doses [4]: 0.293 µM
potency estimated from few doses [5]: 0.59 µM

Cl.c1ccc(-c2n[nH]cc2-c2ccnc(-c3ccc(CN4CCOCC4)cc3)c2)nc1 [GW776245A]
potency estimated from few doses [1]: 0.335 µM
potency estimated from few doses [6]: 0.243 µM
potency estimated from few doses [7, 33]: 1.08 µM
potency estimated from few doses [8]: 1.58 µM
potency estimated from few doses [9]: 0.0518 µM
potency estimated from few doses [10, 33]: 1.23 µM

Clc1cccc(-c2nc(Nc3ccncc3)c3ccccc3n2)c1 [GW873004X]
potency estimated from few doses [1]: 0.843 µM
potency estimated from few doses [11]: 2.18 µM
potency estimated from few doses [12]: 0.937 µM
potency estimated from few doses [13]: 0.222 µM
potency estimated from few doses [14]: 0.106 µM
potency estimated from few doses [15]: 1.4 µM

CCS(=O)(=O)c1ccc(OC)c(Nc2ncc(-c3cccc(C(C)=O)c3)o2)c1 [GW621431X]
potency estimated from few doses [16]: 0.882 µM
potency estimated from few doses [17]: 0.232 µM
potency estimated from few doses [18]: 2.02 µM
potency estimated from few doses [19]: 0.661 µM
potency estimated from few doses [20]: 0.405 µM
potency estimated from few doses [21]: 0.958 µM
potency estimated from few doses [22]: 2.09 µM
potency estimated from few doses [23]: 0.633 µM
potency estimated from few doses ([24]; CATDS: 7.33471794094432E-2): 1.93 µM
potency estimated from few doses ([10]; compound concentrations: 100 nM and 1000 nM (sheet 'Samples'), CATDS: 0.12096887154144): 0.562 µM

CNc1ncnc2[nH]ncc12 [SKF-18355]
potency estimated from few doses ([25]; CATDS: 0.43951319986121201): 1.91 µM
potency estimated from few doses [26]: 1.08 µM

Fc1cc(Cl)ccc1Nc1ccnc2cc(-c3ccc(CN4CCSCC4)o3)ccc12 [GW560106X]
potency estimated from few doses ([25]; CATDS: 8.8140626462379107E-2): 1.65 µM
potency estimated from few doses [27]: 0.83 µM
potency estimated from few doses [28]: 0.853 µM
potency estimated from few doses [29]: 1.22 µM
potency estimated from few doses [30]: 0.547 µM
potency estimated from few doses [31]: 0.71 µM
potency estimated from few doses ([7]; compound concentrations: 100 nM and 1000 nM (sheet 'Samples'), CATDS: 0.19291932694362501): 0.357 µM
potency estimated from few doses ([24]; CATDS: 8.1688105237549893E-2): 2.08 µM
potency estimated from few doses [32]: 1.29 µM
